Source: PubChem BioAssay AID1224904 (Broad Institute, 2016)
About 290 (0.78%) of roughly 37,000 compounds were called active. Another 10% or so got no clear call; they are omitted.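 How the source made its calls: active means mean inhibition of at least 10% in the main channel, exceeding the control channel by a set limit; inconclusive means inhibition of 10% or more but channel gap under a set limit; inactive means mean inhibition below 10%.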 The entries come from a sample that favours actives as a whole.

Experiment: inhibitors of DUX4-driven ZSCAN4 reporter expression, primary screen, 293T cells, Gaussia and Italica luciferase (AID 1224904);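 on activity change, negative = inhibition: 0% = median of neutral control wells and -100% = median of positive control wells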
Conditions: 293T-iDUX4 ZSCAN4-Gaussia luciferase reporter, 24 h, stronger effect = lower value, concentration not given here; for Gaussia minus Italica difference: measured here: selective DUX4 reporter inhibition
[1] = measured here: Italica tet-on control reporter

Question: With CO[C@H]1CN(C)C(=O)c2ccc(NS(C)(=O)=O)cc2OC[C@@H](C)N(Cc2ccccc2)C[C@@H]1C as the molecule, how does the activity change, negative = inhibition read?
Answer: Its activity change, negative = inhibition is 3.45% (inactive).

Question: What about the activity change, negative = inhibition [1] of the same molecule?
Answer: Its activity change, negative = inhibition is 1.74%.

Question: What about the Gaussia minus Italica difference of the same molecule?
Answer: The Gaussia minus Italica difference was 1.71%.

Question: For CN(C)C(=O)c1cccc(-c2ccc(C3[C@@H]4CN(S(=O)(=O)c5ccc(F)cc5)C[C@H]3N4)cc2)c1 (some centres undefined), which activity change, negative = inhibition is on record?
Answer: Its activity change, negative = inhibition is -0.156% (inactive).

Question: What about the activity change, negative = inhibition [1] of the same molecule?
Answer: Its activity change, negative = inhibition is -4.49%.

Question: And the Gaussia minus Italica difference?
Answer: The Gaussia minus Italica difference was 4.34%.

Question: For C[C@@H]1CN([C@@H](C)CO)C(=O)c2c(c3ccccc3n2C)-c2ccccc2CO[C@H]1CN(C)S(=O)(=O)c1cccs1, which activity change, negative = inhibition is on record?
Answer: Its activity change, negative = inhibition is -5.46% (inactive).

Question: And the activity change, negative = inhibition [1]?
Answer: Its activity change, negative = inhibition is -1.09%.

Question: What about the Gaussia minus Italica difference of the same molecule?
Answer: The Gaussia minus Italica difference was -4.37%.

Question: Which results are given for CCCNC(=O)N1[C@H](CO)[C@@H]2c3ccccc3N(C(=O)C3CCOCC3)C[C@@H]21?
Answer: activity change, negative = inhibition: -1.95% (inactive); activity change, negative = inhibition [1]: -0.682%; Gaussia minus Italica difference: -1.27%

Question: What does the source list for CN1C(=O)c2cc(NC(=O)c3ccc(F)cc3)ccc2OC[C@H]2O[C@H](CC(=O)N3CCOCC3)CC[C@@H]21?
Answer: activity change, negative = inhibition: 1.69% (inactive); activity change, negative = inhibition [1]: -7.81%; Gaussia minus Italica difference: 9.5%

Question: What does the source list for CN1C(=O)c2cc(NC(=O)c3cscn3)ccc2OC[C@H]2O[C@@H](CC(=O)NCC3CC3)CC[C@H]21?
Answer: activity change, negative = inhibition: -3.18% (inactive); activity change, negative = inhibition [1]: -1.57%; Gaussia minus Italica difference: -1.61%

Question: Which results are given for CC(C)CN(C[C@@H]1N[C@@H](CO)[C@H]1c1ccccc1)C(=O)CN(C)C?
Answer: activity change, negative = inhibition: 0.487% (inactive); activity change, negative = inhibition [1]: 0.95%; Gaussia minus Italica difference: -0.462%

Question: Which activity change, negative = inhibition does the source give for CCCNC(=O)N1C[C@@H](O)COC[C@H]2O[C@@H](CC(=O)NCCCN3CCOCC3)CC[C@@H]21 here?
Answer: The activity change, negative = inhibition was -2.3% (inactive).

Question: What about the activity change, negative = inhibition [1] of the same molecule?
Answer: The activity change, negative = inhibition was 5.46%.

Question: What about the Gaussia minus Italica difference of the same molecule?
Answer: The Gaussia minus Italica difference was -7.76%.

Question: With C[C@@H](O)C#Cc1ccc([C@@H]2[C@H]3CN(C(=O)c4ccc5c(c4)OCO5)CCCCN3[C@H]2CO)cc1 as the molecule, how does the activity change, negative = inhibition read?
Answer: Its activity change, negative = inhibition is 1.93% (inactive).

Question: What about the activity change, negative = inhibition [1] of the same molecule?
Answer: Its activity change, negative = inhibition is 10.3%.

Question: What about the Gaussia minus Italica difference of the same molecule?
Answer: The Gaussia minus Italica difference was -8.36%.

Question: Which results are given for CC(C)NC(=O)N1C[C@@H]2[C@H](c3ccccc31)[C@H](CO)N2C(=O)C1CCCC1?
Answer: activity change, negative = inhibition: -2.38% (inactive); activity change, negative = inhibition [1]: -1.49%; Gaussia minus Italica difference: -0.893%

Question: For C[C@@H]1CN([C@H](C)CO)S(=O)(=O)c2ccc(C#CC3CCCC3)cc2O[C@@H]1CN(C)Cc1ccccc1C(=O)O, which activity change, negative = inhibition is on record?
Answer: Its activity change, negative = inhibition is -1.04% (inactive).

Question: And the activity change, negative = inhibition [1]?
Answer: Its activity change, negative = inhibition is -2.07%.

Question: What about the Gaussia minus Italica difference of the same molecule?
Answer: Its Gaussia minus Italica difference is 1.03%.

Question: For CCC(=O)N1CC2(C1)[C@@H](c1ccc(C3=CCCC3)cc1)[C@@H](CO)N2C(=O)COC, which activity change, negative = inhibition is on record?
Answer: The activity change, negative = inhibition was 2.59% (inactive).

Question: And the activity change, negative = inhibition [1]?
Answer: Its activity change, negative = inhibition is 3.57%.

Question: And the Gaussia minus Italica difference?
Answer: Its Gaussia minus Italica difference is -0.983%.

Question: What does the source list for Cc1ccccc1-c1ccc([C@H]2[C@H](CO)N3C(=O)CN(C(=O)c4cccnc4)C[C@@H]23)cc1?
Answer: activity change, negative = inhibition: 6.89% (inactive); activity change, negative = inhibition [1]: 11.7%; Gaussia minus Italica difference: -4.8%

Question: Which results are given for O=C(Cc1ccccc1)N1C[C@H]2[C@@H](c3ccccc31)[C@H](CO)N2C(=O)C1CCOCC1?
Answer: activity change, negative = inhibition: -0.397% (inactive); activity change, negative = inhibition [1]: -3.56%; Gaussia minus Italica difference: 3.16%

Question: What does the source list for O=C(Nc1ccccc1)N1C[C@H]2[C@@H](c3ccccc31)[C@H](CO)N2Cc1ccc(F)cc1?
Answer: activity change, negative = inhibition: -5.39% (inactive); activity change, negative = inhibition [1]: -0.0374%; Gaussia minus Italica difference: -5.35%

Question: Which results are given for O=C(C1CCCCC1)N1CC(=O)N2[C@H](CO)[C@@H](c3ccc(-c4ccccc4F)cc3)[C@@H]2C1?
Answer: activity change, negative = inhibition: -8.07% (inactive); activity change, negative = inhibition [1]: -1.6%; Gaussia minus Italica difference: -6.47%

Question: Which activity change, negative = inhibition does the source give for CN1C(=O)c2cc(NC(=O)c3ccc(Cl)cc3)ccc2OC[C@@H]2O[C@@H](CC(=O)O)CC[C@H]21 here?
Answer: The activity change, negative = inhibition was 3.27% (inactive).

Question: And the activity change, negative = inhibition [1]?
Answer: Its activity change, negative = inhibition is 2.43%.

Question: And the Gaussia minus Italica difference?
Answer: The Gaussia minus Italica difference was 0.834%.

Question: Which results are given for C/C=C/c1ccc([C@H]2[C@@H](CO)N(C(=O)CN(C)C)C23CN(C(=O)C2CCCC2)C3)cc1?
Answer: activity change, negative = inhibition: -0.233% (inactive); activity change, negative = inhibition [1]: -6.7%; Gaussia minus Italica difference: 6.47%

Question: For CN(C)C(=O)C[C@@H]1C[C@H]2c3cc(NC(=O)Nc4ccccc4F)ccc3O[C@H]2[C@@H](CO)O1, which activity change, negative = inhibition is on record?
Answer: The activity change, negative = inhibition was 1.79% (inactive).

Question: What about the activity change, negative = inhibition [1] of the same molecule?
Answer: The activity change, negative = inhibition was 4.62%.

Question: What about the Gaussia minus Italica difference of the same molecule?
Answer: The Gaussia minus Italica difference was -2.83%.

Question: With Cc1noc(C)c1NC(=O)N[C@@H]1C=C[C@H](CC(=O)N2CCCCC2)O[C@H]1CO as the molecule, how does the activity change, negative = inhibition read?
Answer: Its activity change, negative = inhibition is 5.84% (inactive).

Question: What about the activity change, negative = inhibition [1] of the same molecule?
Answer: The activity change, negative = inhibition was 1.64%.

Question: And the Gaussia minus Italica difference?
Answer: The Gaussia minus Italica difference was 4.2%.

Question: With CCC(=O)N1CC2(C1)[C@@H](c1ccc(-c3ccc(C#N)cc3)cc1)[C@H](CO)N2C(C)=O as the molecule, how does the activity change, negative = inhibition read?
Answer: The activity change, negative = inhibition was 10.1% (inactive).

Question: What about the activity change, negative = inhibition [1] of the same molecule?
Answer: The activity change, negative = inhibition was -1.24%.

Question: And the Gaussia minus Italica difference?
Answer: The Gaussia minus Italica difference was 11.4%.

Question: Which activity change, negative = inhibition does the source give for C[C@@H]1CN([C@@H](C)CO)C(=O)c2c(c3ccccc3n2C)-c2ccccc2CO[C@H]1CN(C)Cc1cccc(C(=O)O)c1 here?
Answer: The activity change, negative = inhibition was -0.025% (inactive).

Question: What about the activity change, negative = inhibition [1] of the same molecule?
Answer: Its activity change, negative = inhibition is -8.31%.

Question: And the Gaussia minus Italica difference?
Answer: The Gaussia minus Italica difference was 8.28%.

Question: With O=C(C1CCCC1)N1CC2(C1)[C@H](c1ccccc1)[C@H](CO)N2CCC(F)(F)F as the molecule, how does the activity change, negative = inhibition read?
Answer: Its activity change, negative = inhibition is -0.604% (inactive).

Question: And the activity change, negative = inhibition [1]?
Answer: The activity change, negative = inhibition was 2.75%.

Question: What about the Gaussia minus Italica difference of the same molecule?
Answer: Its Gaussia minus Italica difference is -3.36%.

Question: Which activity change, negative = inhibition does the source give for N#Cc1ccc(-c2ccc(C3[C@@H]4CN(S(=O)(=O)c5ccc(F)cc5)C[C@H]3N4)cc2)cc1 (some centres undefined) here?
Answer: The activity change, negative = inhibition was -15.8% (active).

Question: What about the activity change, negative = inhibition [1] of the same molecule?
Answer: The activity change, negative = inhibition was 11.7%.

Question: What about the Gaussia minus Italica difference of the same molecule?
Answer: Its Gaussia minus Italica difference is -27.5%.

Question: Which results are given for CN(C)CC#Cc1ccc([C@@H]2[C@H](CO)N3CCCCN(C(=O)Nc4ccc(F)cc4)C[C@@H]23)cc1?
Answer: activity change, negative = inhibition: 15.2% (inactive); activity change, negative = inhibition [1]: 5.12%; Gaussia minus Italica difference: 10.1%

Question: With C[C@H](NC(=O)C[C@@H]1CC[C@@H]2[C@H](COC[C@@H](O)CN2Cc2cc(F)ccc2F)O1)c1ccccc1 as the molecule, how does the activity change, negative = inhibition read?
Answer: The activity change, negative = inhibition was 0.118% (inactive).

Question: What about the activity change, negative = inhibition [1] of the same molecule?
Answer: The activity change, negative = inhibition was 1.93%.

Question: And the Gaussia minus Italica difference?
Answer: Its Gaussia minus Italica difference is -1.81%.

Question: For CNC(=O)C[C@H]1CC[C@@H]2[C@H](COc3ccc(NC(=O)Nc4ccc(F)c(F)c4)cc3C(=O)N2C)O1, which activity change, negative = inhibition is on record?
Answer: The activity change, negative = inhibition was -0.979% (inactive).

Question: What about the activity change, negative = inhibition [1] of the same molecule?
Answer: Its activity change, negative = inhibition is -3.84%.

Question: What about the Gaussia minus Italica difference of the same molecule?
Answer: The Gaussia minus Italica difference was 2.86%.

Question: What does the source list for COc1cc(CN2CC3(CN(S(=O)(=O)c4cn(C)cn4)C3)c3c(n(C)c4cc(OC)ccc34)[C@H]2CO)cc(OC)c1?
Answer: activity change, negative = inhibition: -2.88% (inactive); activity change, negative = inhibition [1]: -0.316%; Gaussia minus Italica difference: -2.57%

Question: Which results are given for COCC(=O)N[C@@H]1C=C[C@@H](CC(=O)N2CCCCC2)O[C@@H]1CO?
Answer: activity change, negative = inhibition: 6.06% (inactive); activity change, negative = inhibition [1]: -1.08%; Gaussia minus Italica difference: 7.14%
